The record followed here is PubChem BioAssay (NCATS).

Results filed as inconclusive are left out. Values without a mark were called inactive. The source made the active and inactive calls. Calls come from the whole dose curve.
% is set by controls: 0 for no effect and ±100 for the full control effect; potency is the fitted concentration of half-maximal effect.

Atrial natriuretic peptide receptor 1 (Homo sapiens), sequence (P16066 whole entry, looked up, the tested form may be a part): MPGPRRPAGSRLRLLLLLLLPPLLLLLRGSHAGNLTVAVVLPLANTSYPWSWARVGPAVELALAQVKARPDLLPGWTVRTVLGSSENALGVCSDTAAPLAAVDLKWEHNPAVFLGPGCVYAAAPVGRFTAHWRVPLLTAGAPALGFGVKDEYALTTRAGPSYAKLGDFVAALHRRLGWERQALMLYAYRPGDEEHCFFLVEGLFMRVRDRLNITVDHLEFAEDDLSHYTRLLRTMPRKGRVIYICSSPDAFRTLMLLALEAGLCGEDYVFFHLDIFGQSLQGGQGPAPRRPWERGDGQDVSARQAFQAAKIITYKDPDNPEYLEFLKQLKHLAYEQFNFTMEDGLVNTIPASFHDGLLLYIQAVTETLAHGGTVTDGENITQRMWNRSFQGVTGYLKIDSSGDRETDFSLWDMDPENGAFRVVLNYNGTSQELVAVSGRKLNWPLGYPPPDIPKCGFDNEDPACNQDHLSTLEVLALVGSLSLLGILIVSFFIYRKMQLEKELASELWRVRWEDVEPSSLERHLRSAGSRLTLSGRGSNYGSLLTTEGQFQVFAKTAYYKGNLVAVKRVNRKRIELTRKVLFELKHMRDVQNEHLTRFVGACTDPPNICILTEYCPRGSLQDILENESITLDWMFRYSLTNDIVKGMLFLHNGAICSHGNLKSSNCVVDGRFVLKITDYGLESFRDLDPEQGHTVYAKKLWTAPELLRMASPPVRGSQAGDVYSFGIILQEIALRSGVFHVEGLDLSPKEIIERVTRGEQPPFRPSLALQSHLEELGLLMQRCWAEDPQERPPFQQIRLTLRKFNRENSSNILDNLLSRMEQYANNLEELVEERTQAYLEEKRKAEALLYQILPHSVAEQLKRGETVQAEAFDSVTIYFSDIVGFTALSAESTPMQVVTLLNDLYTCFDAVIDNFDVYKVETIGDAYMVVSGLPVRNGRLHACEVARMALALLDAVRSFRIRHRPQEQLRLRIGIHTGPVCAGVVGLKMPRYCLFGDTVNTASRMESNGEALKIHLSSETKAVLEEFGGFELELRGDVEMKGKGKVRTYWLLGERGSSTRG

The assay has as its target Atrial natriuretic peptide receptor 1 (Homo sapiens) (UniProt P16066). Put plainly: Natriuretic polypeptide receptor (hNpr1) antagonism - Pilot screen (AID 1347049). The following applies: hNpr1 cells, antagonist mode cGMP read-out; series mostly up to 57.5 µM; activity change, negative = inhibition: at the top concentration. As for the experimental part: In order to identify small molecular compounds that inhibit the hNpr1 receptor we developed a high-throughput assay to measure inhibition of the guanylate cyclase activity of the receptor. cGMP production was measured using a circular permutated Firefly luciferase (FLuc) enzyme functionally linked to the cGMP binding domain of human phosphodiesterase 5 (GloSensor technology pGS-40F, (Fan, F. et al. 2008). The cGMP-sensor was expressed in human embryonic kidney 293 (HEK-293) cells and FLuc activity was measured after stimulation with hNrp agonist peptide. hNrp agonists activates the receptor's associated guanylyl cyclase (GC) domain producing cGMP which then binds to the GloSensor resulting in FLuc activation, the enzymatic activity of which can be measured as bioluminescence with addition of luciferin substrate.
F. Fan, B. F. Binkowski, B. L. Butler, P. F. Stecha, M. K. Lewis, K. V. Wood, Novel genetically encoded biosensors using firefly luciferase. ACS Chem Biol 3, 346-351 (2008).
This assay was initially piloted by testing with a small diversity library of compounds with known pharmacological activity.
PROTOCOL TABLES (as described by Inglese J, Shamu CE and Guy RK. 2007)
SEQUENCE No. (e.g., 1, 2, 3, etc.); […] (e.g., Cells, Incubation, Reagent, etc.); VALUE and DESCRIPTION.
1. Cells. Seed 1500 HEK293 cGMP-sensor cells expressing hNpr1 per well in 4uL into Greiner 1536-well white/solid bottom high base, tissue culture-treated plates.
2. Incubation. Incubate plated cells at 37C in 5% CO2, 95% RH overnight.
3. Reagent. Add 1uL per well GloSensor reagent from Promega (2% final concentration) or CO2 independent media vehicle control to respective columns of Greiner 1536-well plates.
4. Incubation. Incubate plated cells at room temperature for 2 h, protect from light.
5. Compounds. Library compounds and A-71915 control added at 23 nL per well, transferred by Pin Tool.
6. Incubation. Incubate plated cells for 30 min. at room temperature, protect from light.
7. Detector. GloSensor baseline pre-read luminescence measured using CCD-based camera (Viewlux).
8. Compound. Add 1uL of hNppA peptide to 0.1 nM final concentration to stimulate hNpr1 or CO2 independent media as vehicle control.
9. Incubation. Incubate treated cells at room temperature for 20 min., protect from light.
10. Detector. GloSensor post-hNppA luminescence measured using CCD-based camera (Viewlux).
NOTES (numbers refer to Sequence numbers above)
1. HEK293 cells expressing hNpr1 and GIP/pGS-40F grown to 85-95% confluence (48-72 h) in T175 culture flasks (CO2 independent media supplemented with 10% FBS, 1% Pen/Strep antibiotics and 1 ug/mL puromycin). Trypsinize and harvest cells from T175 culture flasks and filter through 40 um cell strainer. Cells counted with Invitrogen Countess (30,000,000 - 50,000,000 cells/flask). Cells diluted to a final concentration of 375 cells/uL in CO2 independent media and a Millipore multidrop used to dispense 1500 cells per well (4uL/well) into 9 x 1536-well Greiner White/Solid bottom, high base tissue-culture treated (TC) plates and one Aurora 1536-well Black/Clear bottom, low base, TC plate (for visual inspection of cell health throughout the duration of the assay).
2. Cells incubated overnight at ambient temperature, 24 h. at 37C in 95% RH incubator protected from light, covered with metal lid with gas-exchange holes.
3. Prepare GloSensor Reagent (Promega): Reconstitute GloSensor luciferase substrate by adding 8.2mL Hepes buffer to 250mg substrate, mix well, protect from light and stored at -80C. Prepare a fresh 12% GloSensor solution in CO2 independent supplemented plating media (see above). Mix well and store at ambient temperature, protected from light. 1uL 12% GloSensor Luciferase Reagent added (2% final concentration) to respective columns of 9 x 1536-well Greiner plate with BioRaptr, 1uL CO2 independent plating media added to respective columns as vehicle control with BioRaptr.
4. […]
Take `Cn1cnc2c(NCc3ccccc3)nc(NCCO)nc21`: the “activity change, negative = inhibition” value is 2.48%.
With `C[N+](C)(C)CCO`, the “activity change, negative = inhibition” value is 11%.
Take `Nc1ncnc2n[nH]c(Nc3ccc(F)cc3)c12`: the “activity change, negative = inhibition” value was -5.04%.
On the same count and under the same terms, the result for `Clc1ccc2c(c1)N=C(N1CCNCC1)c1ccccc1N2` reads -9.08%; that for `NC(N)=NCCCCN=C(N)N`, 3.97%; that for `COc1ccccc1N1CCN(CCN2C(=O)CC3(CCCC3)CC2=O)CC1`, 5.24%.
Consider `O=C1NC(c2cccc([N+](=O)[O-])c2)=CCN1c1ccccc1O`, for which the “activity change, negative = inhibition” value was 24.2%.
`O=[N+]([O-])c1ccc(-c2nc(-c3ccc(F)cc3)c(-c3ccncc3)[nH]2)cc1`: the “activity change, negative = inhibition” value was -7%.
In the case of `CCN(CC)CCNC(=O)c1ccc(NS(C)(=O)=O)cc1`, the “activity change, negative = inhibition” value was 11.4%.
For `CC(C)N(CCC(=O)c1ccc2ccccc2c1)Cc1ccccc1`, the Potency is 13.5 µM (active).
With `COC(=O)C1=CO[C@@H](O)[C@@H]2C(CO)=CC[C@H]12`, the “activity change, negative = inhibition” value was -2.91%.
Regarding `Brc1ccc([C@H]2CN3CCSC3=N2)cc1`, the “activity change, negative = inhibition” value is -7.96%.
Same read-out and setting: as for `COc1cccc2c1[C@@H]1CN(CCCCn3c(=O)[nH]c4c(sc5ncc(-c6ccccc6)nc54)c3=O)C[C@@H]1CO2`, the figure is -3.31%; as for `N[C@@H](Cn1ccc(=O)c(O)c1)C(=O)O`, 12.2%; as for `CN(C)c1cc2c(Nc3ccc4c(cnn4Cc4ccccc4)c3)ncnc2cn1`, -17.7%.
As to `Cc1nn(-c2ccccc2)c(C)c1/C=N/N1CCN(Cc2ccccc2)CC1`, the “activity change, negative = inhibition” value is 0.887%.
